Compound activity as filed in PubChem.
In the library only some 3.8% were active in any assay of this set; here they are far more common.
aDG glyco up: alpha-DG glycosylation activation; AID 624168; Pro5-aDG cells, alpha-DG glycosylation AlphaScreen (IIH6); 0% Pro5, 100% B10-LARGE cell signal; 0.22% of 360,000 active; activation, % at 10 µM;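 active = activation of at least 8% versus controls, or a plate z-score of at least 8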;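 note: Pro5 are CHO cells carrying HIG-tagged alpha-DG that lacks glycosylation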
MPTP inh: permeability transition pore inhibition; isolated mouse mitochondria, Ca2+ swelling absorbance, 30 min; inhibition, % at 10 µM; 1.4% of 360,000 active; AID 602449;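 active = inhibition of 50% or more, scaled per plate between neutral and stimulator controls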;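 note: 0% = DMSO wells given calcium and 100% = 1 mM EGTA wells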
Yeast superoxide: lowers age-related superoxide in aged yeast cells; 0.18% of 330,000 active; S. cerevisiae aged cells, superoxide DHE fluorescence; stronger effect = lower value; superoxide response (% of plate mean), % at 10 µM;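 active = superoxide response under a set limit, about three screen SD below normal, cut at about 65% in these data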;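 note: yeast aged for seven days with compound at 30 °C before DHE staining; 100% = average MFI of all compound-treated wells on the plate with controls excluded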
H9c2 protect: protects H9c2 cardiomyocytes from peroxide injury | H2O2 injury protection, ATPLite, 2 h | protection from H2O2 cell death, % at 20 µM | 0.63% of 360,000 active | AID 588492;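 active = compounds giving at least 50% protection of heart cells from peroxide-induced death in the single-dose screen, raw or plate-pattern-corrected value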;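 note: 0% = DMSO wells with peroxide and 100% = DMSO wells without peroxide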
Mot1-301 SUMO: SUMOylation pathway inhibition by Mot1-301 growth rescue; growth rescue, % at 18.8 µM; 1% of 320,000 active; S. cerevisiae Mot1-301 growth rescue, ATP luminescence, 38.5C; percent above DMSO median, 100 means doubled;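 active = every valid replicate shows activation above 250% relative to neutral control wells; inactive = the rest, any valid replicate at or below 250%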;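 note: OY570 slx delta 5 strain wells were the positive control but not used for scaling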
FAS TE block: blocks the thioesterase domain of human fatty acid synthase | P49327 | recombinant FAS-TE, OMFH fluorogenic substrate, fluorescence endpoint | inhibition, % at 15 µM | 0.67% of 360,000 active | AID 602261;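 active = compounds whose normalised, plate-corrected inhibition of enzyme fluorescence in the single-dose primary screen is 50% or more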;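 note: 0% = DMSO with enzyme and 100% = substrate without enzyme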
Superoxide pick: yeast aging superoxide inhibition, cherry pick confirmation; 1% of 850 active; shares compounds with Yeast superoxide; S. cerevisiae aging, superoxide DHE fluorescence; stronger effect = lower value; AID 434994; superoxide response (% of plate), % at 10 µM;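 active = superoxide signal below 65% of the plate average of sample wells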;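 note: cells aged with compound for 7 days at 30 degrees C before staining; 100% equals mean DHE fluorescence of all compound wells on the plate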
DHE counter: counter-screen for compounds affecting DHE oxidation and fluorescence in yeast. shares compounds with Yeast superoxide. S. cerevisiae BY4741, flow cytometry; stronger effect = lower value. fluorescence response, % at 10 µM. 850 tested, under 10 active. AID 435000;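 active = fluorescence response below 15%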;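 note: percent of the mean fluorescence averaged over all compound wells on the plate; lower means stronger quenching of DHE signal or ROS scavenging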
An asterisk follows results filed as active; / = no result shown.

SMILES	aDG glyco up	MPTP inh	Yeast superoxide	H9c2 protect	Mot1-301 SUMO	FAS TE block	Superoxide pick	DHE counter
CCN(CC)C(=O)CCn1nc(-c2ccc(C)cc2)c2ccccc2c1=O	0.1	0.6	37.0*	1.9	-4.9	-5.5	99.8	93.7
Cc1cc(NS(=O)(=O)c2ccccc2)c(C)c(Cl)c1O	16.2*	2.0	124.4	-8.9	59.6	-6.6	114.4	113.1
COc1ccc(S(=O)(=O)N2CCC(O)(c3ccc(Cl)cc3)CC2)cc1	0.0	4.3	91.7	-4.6	-21.7	18.4	/	/
c1ccc(CNc2ncnc3sccc23)cc1	2.2	25.8	81.5	-9.4	-11.1	-5.2	/	/
CCOC(=O)C(CC)n1cnc2c(nnn2-c2cccc(OC)c2)c1=O (configuration not stated)	0.0	0.8	65.1*	3.9	9.4	-4.4	107.3	94.9
CCOC(=O)[C@H]1[C@H]2COc3ccc(C)cc3[C@@H]2N2C(=O)c3ccc(F)cc3NC(=O)[C@@]12C	0.3	-0.3	101.8	4.8	-17.5	9.1	/	/
CCOC(=O)c1ccccc1NC(=O)[C@@H]1CCCN1C(=O)OC(C)(C)C	0.2	0.9	95.0	-1.7	15.2	-2.8	/	/
O=C(Cn1nc(-c2ccccc2)c2ccccc2c1=O)Nc1ccc(O)cc1	0.2	2.0	97.4	-1.0	3.1	-3.3	/	/
NS(=O)(=O)c1ccc(CCNC(=O)C(=O)NCC2OCCN2S(=O)(=O)c2cc(F)ccc2F)cc1 (configuration not stated)	-0.5	-0.3	63.0*	1.5	1.9	-4.3	97.1	100.6
COc1ccc(S(=O)(=O)Nc2noc3ccccc23)cc1OC	0.0	-0.1	53.8*	3.1	-9.1	-5.1	82.7	96.7
COc1cc(SC)ccc1C(=O)N1CCN(c2ccccc2F)CC1	0.2	0.3	121.0	-6.0	-12.1	2.8	120.1	119.0
O=C1C=CC(O)(c2cc(=O)c3c(O)cc(O)cc3o2)C=C1	0.4	0.6	91.7	-1.9	89.1	-5.2	/	/
CCc1ccccc1NC(=O)C1CCCN(c2nccc(C)n2)C1 (configuration not stated)	0.0	0.1	100.9	8.8	10.8	5.8	/	/
CCCc1cc(=O)oc2c(C)c(OCC(=O)Nc3ccc(CN4CCOCC4)cc3)ccc12	-0.1	0.3	93.6	28.9	0.8	6.2	/	/
OC(CN1CCCCC1)Cn1c2ccccc2c2ccccc21 (configuration not stated)	0.0	-1.4	46.2*	7.6	186.7	-9.2	94.9	102.1
COc1ccc(C(=O)N2CCN(c3ccc(C)cc3)CC2)cc1OC	0.2	-1.6	91.0	-11.6	75.0	-3.9	110.5	105.7
Cc1cc(C)n(-c2nc(Nc3ccccc3)nc(-n3nc(C)cc3C)n2)n1	0.0	2.9	134.3	3.4	-2.1	-2.8	/	/
CCOC(=O)N1CCN(C(=O)C[C@@H]2C[C@@]3(C(=O)OC)CC(C)(C)CC=C3N(Cc3cccc4ccccc34)C2=O)CC1	-0.1	0.9	/	/	/	/	/	/
O=C1[C@@H]2[C@H](C(=O)N1CC(O)COCc1ccccc1)C1C=C[C@H]2C1 (some centres not stated)	-0.3	0.0	/	5.2	/	-9.8	/	/
N=C(N1CCCc2ccccc21)N1CCCc2ccccc21	1.3	-0.9	/	2.4	/	-5.8	/	/
COc1ccc(N2CCN(C(=O)c3ccc(SC)cc3OC)CC2)cc1	0.4	2.0	93.6	5.5	2.6	-0.9	/	/
CC1CCN(S(=O)(=O)c2ccc(C(=O)Nc3nnc(C4CC4)o3)cc2)CC1	0.1	-2.5	82.8	28.4	-28.5	0.7	87.3	97.9
COCC(=O)Nc1ccc(S(=O)(=O)N2CCCC2)cc1	0.0	-1.6	88.0	-4.6	-3.7	-4.6	99.4	100.5
CCc1ccc(NC(=O)CCS(=O)(=O)c2ccc(Cl)cc2)cc1	0.0	0.3	51.4*	-10.4	-6.4	8.0	84.0	95.1
Cc1ccc(-c2nnc(Nc3ccc(C(N)=O)cc3)c3ccccc23)cc1S(=O)(=O)NCC1CCCO1 (configuration not stated)	-0.3	-0.3	95.1	37.2	1.8	-3.2	112.3	100.4
